esBAF inh: SWI/SNF esBAF complex inhibition; mouse ES cells, Bmi1-luciferase knock-in reporter, 24 h; 100% = twice the neutral-well signal; reporter increase, % at 12.5 µM; AID 602393; actives 2% (n = 350,000); in the data active = activation above about 40%; inconclusive = no clear call, values can overlap the other calls;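 note: 0% = median of the plate's neutral control wells and 100% = double that signal; a rise in the Bmi1 reporter signal indicates esBAF inhibition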
PfHsp90 yeast 2: inhibits growth of yeast expressing Plasmodium falciparum Hsp90; S. cerevisiae expressing PfHsp90, BacTiter-Glo ATP, 48 h; yeast lacking PDR1 and PDR3 efflux regulators; inhibition, % at 9.4 µM; actives 0.32% (n = 310,000);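 active = every replicate shows inhibition above about 80%, whatever the replicate mean, limit read from the data; inconclusive = mean inhibition reaches the set limit but some replicate falls short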;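 note: 0% = DMSO neutral controls and 100% = 20 µM radicicol positive controls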
N-glyco inh: blocks N-linked glycosylation in D54 reporter cells; AID 588692; D54 ERlucT glycosylation luciferase reporter, 24 h; percent of 100 nM tunicamycin response; actives 0.23% (n = 360,000); reporter increase, % at 12.5 µM;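 active = mean luciferase reporter signal, scaled so untreated is 0 and the glycosylation-blocking control 100, at or above a set limit in every replicate; inconclusive = mean reaches the limit but not every replicate does; inactive = mean below the limit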;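 note: luciferase carries N-glycosylation sites so blocking glycosylation raises the light; 0% = median of neutral control wells and 100% = median of 100 nM tunicamycin wells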
Wnt bcat act: activates Wnt/beta-catenin signaling in a reporter cell assay; AID 743398; activator, plate reader; activation, % at 9.35 µM; actives 1.2% (n = 300,000); in the data active = activation above about 30%, passing the limit was not always enough; inconclusive = no clear call, values can overlap the other calls;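 note: 0% = neutral control wells and 100% = positive control wells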
MITF TRPM1 HTS: MITF TRPM1 promoter activation in melanoma cells. SK-MEL-5 TRPM1-promoter luciferase, 24 h; % of positive control, neutral wells = 0. activation, % at 12.5 µM. actives 0.75% (n = 300,000);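 active = mean activation of at least 80% with every replicate also reaching 80%; inconclusive = mean reaches 80% but some replicate falls short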;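 note: 0% = neutral control wells and 100% = parthenolide positive control wells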
Vif inh: inhibitors of HIV Vif; HEK293T cells, Vif self-association by quenched fluorescence, imaging, 24 h; actives 0.35% (n = 340,000); inhibition, % at 7.49 µM; in the data active = inhibition above about 50%, passing the limit was not always enough; inconclusive = no clear call, values can overlap the other calls; inactive = below about 31%
* marks the source's active call; other numbers are inactive results; ? = inconclusive; · = no result shown. Rows were chosen to be rich in hits. Some 3% of all compounds tested hit in one or more screens of this group.

SMILES	esBAF inh	PfHsp90 yeast 2	N-glyco inh	Wnt bcat act	MITF TRPM1 HTS	Vif inh
CC(=O)N1CCN(S(=O)(=O)c2cccc(C(=O)N(Cc3ccccc3)c3ccc(C)cc3)c2)CC1	11	4	0	-1	7	9
CC(=O)Nc1nc2cc3c(cc2s1)OCCO3	11	-10	-5	?	·	6
CN1CCN(c2ccc(NC(=O)c3ccc(-c4ccccc4F)o3)cc2)CC1	-23	16	-5	49*	27	-8
COc1cccc(-c2noc(-c3ccc4c(c3)OCO4)n2)c1	·	·	-15	42*	28	-6
COC(=O)c1ccc(NC(=O)Nc2cccc(F)c2)cc1	70*	15	2	·	46	-7
N/C(=N\OC(=O)c1cccc(Cl)c1)c1cccnc1	73*	13	-1	·	18	-15
COc1ccc(NC(=O)c2coc3ccccc23)cc1OC	83*	17	0	·	112*	6
Cc1csc(NS(=O)(=O)c2ccc(Cl)cc2)n1	1	14	-1	0	·	-2
O=C(NCCCCNC(=O)c1cccnc1)c1cccnc1	2	10	1	·	·	12
COc1ccc(S(=O)(=O)N2CCN(CC(O)CN3CCOCC3)CC2)cc1 (stereo not given)	-12	5	-1	53*	0	23
Cc1nc(Nc2nc3ccccc3o2)nc(C)c1C	·	15	-15	-2	5	4
Cc1cc(C)nc(/N=C(\N)Nc2ccc(S(=O)(=O)O)cc2)n1	·	-12	1	-2	6	17
N/C(=N\OC(=O)c1ccc2c(c1)OCO2)c1cccc(Br)c1	67*	·	2	17	116*	-4
Cc1sc(NC(=O)c2sc3nc4c(C)cccc4cc3c2N)c(C#N)c1C	-2	·	3	·	·	53*
COCCCn1nnnc1SCC(=O)Nc1ccc2c(c1)OCCO2	-2	-18	0	-1	14	-1
CCOc1ccc(C(=O)CSCCC(=O)O)cc1	-43	-15	1	-3	-21	23
N=c1n(N)c2ccccc2n1CC(=O)c1ccc(Br)cc1	52*	-40	-9	2	·	-7
N#Cc1cccc(-c2ccc3c(c2)[C@@H]2[C@@H](CCN2S(=O)(=O)c2cccc(F)c2)[C@H](CO)N3)c1	0	·	·	·	·	·
O=C(/C=C/c1ccc(OCCCF)cc1)N1CCN(Cc2ccccc2)CC1	8	14	-3	2	12	-7
COc1ccc(C2C(=O)N(CCc3ccccc3)CC(=O)N2C2CCCC2)cc1 (stereo not given)	1	8	-1	·	-5	18
Cc1ccc(N2C(=O)[C@@H]3Cc4ccccc4CN3C2=O)cc1	55*	·	-2	14	42	-2
C[C@@H]1CN([C@@H](C)CO)C(=O)c2cc(N(C)C)ccc2O[C@H]1CN(C)S(=O)(=O)c1ccc(Cl)cc1	-4	·	·	·	·	·
Nc1sc(-c2ccccc2)cc1C(=O)NCCc1c[nH]c2ccccc12	·	·	·	-2	·	·
COc1ccc(Nc2oc(-c3ccccc3)nc2C#N)cc1	47*	12	-3	24	61	-1
N#Cc1ccsc1NC(=O)CN1C(=O)NC2(CCCC2)C1=O	45*	4	2	8	-1	-10
SMILES	esBAF inh	PfHsp90 yeast 2	N-glyco inh	Wnt bcat act	MITF TRPM1 HTS	Vif inh
O=C(NNc1ccc([N+](=O)[O-])cn1)Nc1ccc(N=Nc2ccccc2)cc1	8	-8	-2	-3	-5	-5
O=C(c1ccco1)N1CCN(Cc2c(Cl)cccc2Cl)CC1	59*	-20	-7	9	74	4
C=CCOC(=O)C1=C[C@@H](c2ccc(Br)cc2)C[C@@H](OCCCCO)O1	16	3	-1	1	-11	51*
Cc1ccc(C)c(NC(=S)NC(NC(=O)Cc2cccc3ccccc23)C(Cl)(Cl)Cl)c1 (stereo not given)	-6	-10	74*	·	-79	-1
Cc1ccc(NC(=O)CSc2nccn2Cc2ccco2)c(C)c1	-41	-6	-10	37*	20	21
Cc1ccc(NC(=O)CCc2c(C)nn(-c3ccc(N4CCOCC4)nn3)c2C)cc1F	53*	-3	-1	6	60	-9
CC(S(=O)(=O)c1ccccc1)S(=O)(=O)c1ccccc1	4	·	1	1	·	21
CCCCCCOC(=O)Sc1nc2ccccc2o1	40	128*	-1	?	·	2
COc1ccc(/C=N\Nc2ccccn2)c(OC)c1	52*	-17	3	14	·	-4
Cc1ccc(S(=O)(=O)Nc2cc(-c3nn(C)c(=O)c4ccccc34)ccc2N2CCOCC2)cc1	-3	·	45*	·	-42	?
O=C(Nc1ccc(Cl)cc1)Nc1ccc(Cl)c(Cl)c1	·	·	·	1	·	·
Cc1nn(-c2ccccc2)c(C)c1C(=O)NCCc1ccc(Cl)cc1	·	-3	0	-1	-9	-1
Cc1nc(N)sc1N=Nc1ccc(Br)cc1	75*	-14	-5	·	·	5
CCC(C)c1ccccc1N1CC(C(=O)NCCC2=CCCCC2)CC1=O (stereo not given)	7	-15	-3	-2	-4	6
COCCNc1nc2c(c(=O)n(C)c(=O)n2C)n1Cc1cccc(C)c1	-15	-12	-1	-6	-18	-3
C[C@@]12CCC=C[C@H]1[C@H](c1ccc(/C=C/c3ccccc3)cc1F)N(Cc1ccccc1)C2=O	12	20	-6	-11	12	-21
C[C@H](CO)N1C[C@H](C)[C@@H](CN(C)C(=O)NC2CCCCC2)Oc2c(NC(=O)Cc3ccccc3)cccc2C1=O	3	35	-3	0	-1	2
Cc1cccc(NC(=O)CSc2nc3ccccc3o2)c1	47*	·	1	·	·	-3
C[C@@H](CO)NC(=O)[C@H]1O[C@@H](n2cnc3c(N)ncnc32)[C@H](O)[C@@H]1O	-2	·	1	·	·	0
Cc1cc(-c2onc(C)c2C(=O)Oc2ccc(Cl)cc2)no1	-11	7	1	-5	5	9
S=c1[nH]ccn1-c1cccc(Cl)c1Cl	·	20	1	-1	1	52*
COc1ccc(C(=O)c2ccc(CC#N)s2)cc1	51*	-12	1	·	?	·
Cc1ccc2nc(/C(C#N)=C\c3ccc([N+](=O)[O-])o3)[nH]c2c1	-63	105*	-11	·	-91	4
